This passage reports growth results from PubChem BioAssay (NCI).

The panel holds about 83,000 compounds, 20% with a hit somewhere; the sample as a whole holds those more often.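 Single-dose data. Exposure time 48 hours. Values below 10 considered active.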 Unmarked numbers belong to inactive results. Active and inactive are the calls of the source.

What all share (assay): NCI-60 one-dose screen, 48 h (100 = growth as untreated, 0 = no growth, -100 = all killed)
What all share (settings): 10 µM

Experiment [1] concerns NCI-H23 lung.
Experiment [2] concerns NCI-H226 lung.
For experiment [3], the system named is NCI-H322M lung.
Experiment [4] has as its system HOP-62 NSCLC.
Experiment [5] relates to NCI-H460 lung.
Experiment [6] deals with HOP-92 NSCLC.
Experiment [7] deals with NCI-H522 lung.
For experiment [8], the system named is A549/ATCC NSCLC.
Experiment [9] relates to 786-0 renal.
Experiment [10] concerns COLO 205 colon.
The test system of experiment [11] is DU-145 prostate.
For experiment [12], the system named is K-562 leukemia.
The test system of experiment [13] is MALME-3M melanoma.
Experiment [14] deals with MDA-MB-231 breast.
Experiment [15] concerns RXF 393 renal.
The test system of experiment [16] is SF-268 CNS.
Experiment [17] concerns SF-295 CNS.
The subject of experiment [18] is SF-539 CNS.
The subject of experiment [19] is UACC-257 melanoma.
In experiment [20] the test system is M14 melanoma.

Consider `CCc1ccc(-c2nnc(COc3ccc(-c4nc5ccc(C)cc5[nH]4)cc3OC)o2)cc1`, for which the growth was 57.2% in experiment [1]; 48.6% in experiment [2]; 87.2% in experiment [3]; 32.6% in experiment [4]; 63.5% in experiment [5]; 74.1% in experiment [6]. Besides, the growth in experiment [7] is 71.3%; in [8], 61.6%; in experiment [9], 21%; in [10], 84.7%; in [11], 48.5%; in experiment [12], 33.1%. Also, the growth in experiment [13] is 9.91% (active); in experiment [14], 9.26% (active); in [15], 24.4%; in [16], 55.6%; in [17], 20%; in experiment [18], -28.2% (active). Further, the growth is 95.7% in experiment [19] and 49.5% in [20].

For the compound `COc1cc(-c2cc(-c3cc(OC)c(OC)c(OC)c3)nc3nc(N)[nH]c(=O)c23)ccc1Oc1ccnc2cc(Cl)ccc12`, the growth is 42.1% in [1]; 76% in [2]; 37.5% in [3]; 29.8% in experiment [4]; 13.8% in experiment [5]; 6.33% (active) in experiment [6]. Also, the growth in [7] was 29.9%; in experiment [8], 32.3%; in experiment [9] it was 51.4%; in [10], 105%; in experiment [11], 33.9%; in experiment [12], 10.6%. Further, the growth in [13] is 59%; in experiment [14] it was 36.7%; in experiment [15], -13% (active); in experiment [16], 47.2%; in experiment [17] it was 93.5%; in [18] it was -59.7% (active). The growth in experiment [19] was 66.6%.

For the compound `COCCOC(=O)NC(=O)Nc1ccc(/C(=N/O)c2ccc(Cl)cc2)cc1`, the growth in [1] is 29.2%; in experiment [2], 33.3%; in experiment [3], 30.5%; in experiment [4], 19.2%; in experiment [5], 7.81% (active); in experiment [6], 44.6%. The growth is -38.3% (active) in experiment [7]; 15.4% in [8]; 22.3% in experiment [9]; -42.6% (active) in experiment [10]; 4.9% (active) in [11]; 6.7% (active) in experiment [12]. Also, the growth in experiment [13] was 90%; in experiment [14] it was 12.8%; in [15], -13.1% (active); in experiment [16], 43.2%; in experiment [17], -8.84% (active); in experiment [18] it was 1.64% (active). In addition, the growth in experiment [19] is 71.6%.

For the compound `Cc1ccc(-c2cc(C(=O)Nc3ccc(S(=O)(=O)N4CCCCC4)cc3)[nH]n2)c(O)c1`, the growth was 55.4% in experiment [1]; 76.5% in experiment [2]; 89.3% in experiment [3]; 90.7% in [4]; 51.6% in experiment [5]; 56.1% in experiment [6]. Besides, the growth is 72.1% in experiment [7]; 52.2% in [8]; 62.3% in experiment [9]; 55.3% in [10]; 64.8% in [11]; 17.9% in [12]. Moreover, the growth was 74% in [13]; 56.1% in experiment [14]; 50.7% in [15]; 69.9% in [16]; 62.4% in experiment [17]; 48.8% in experiment [18]. The growth in experiment [19] was 52%.

`O=C(c1ccc(Cl)cc1)c1no[n+]([O-])c1C(=O)c1ccc(Cl)cc1`: the growth in experiment [1] is 98.4%; in [2], 102%; in experiment [3], 107%; in [4], 104%; in experiment [5], 108%; in experiment [6], 88.4%. Besides, the growth was -77.8% (active) in experiment [7]; 104% in [8]; -34.5% (active) in [9]; 107% in experiment [10]; 94.1% in experiment [11]; 5.95% (active) in [12]. Further, the growth is -76.2% (active) in experiment [13]; 124% in experiment [14]; 44.6% in [15]; 102% in experiment [16]; 83.8% in experiment [17]; 98.5% in [18]. The growth in experiment [19] is 104%.

Take `CCC(O)c1ccc(Br)cc1NC(=O)c1cccc(Cl)c1` (stereo not drawn): the growth in experiment [1] was 28%; in [2], -1.35% (active); in [3] it was 29.4%; in experiment [4], 28%; in experiment [5] it was 3.22% (active); in experiment [6], 48.6%. Moreover, the growth in experiment [7] was 24.2%; in experiment [8] it was 4.24% (active); in experiment [9] it was 18.1%; in experiment [10], 93.9%; in [11], 27.9%; in [12], 8.78% (active). Besides, the growth is -3.37% (active) in experiment [13]; -1.69% (active) in experiment [14]; 16.3% in experiment [15]; 18.7% in [16]; 9.43% (active) in experiment [17]; 2.67% (active) in experiment [18]. For the same compound, in experiment [19], the growth was 7.67% (active).

As to `COc1cc(C2C=C(c3ccc(Cl)c(Cl)c3)N=C3SC(C)=CN32)cc(OC)c1OC` (stereo not drawn), the growth in experiment [1] was 79.5%; in experiment [2], 50.5%; in [3] it was 81.8%; in experiment [4] it was 91.1%; in [5], 77.5%; in [6], 81.9%. The growth in experiment [7] is 57.2%; in [8] it was 83.8%; in experiment [9], 85.6%; in experiment [10], 81.3%; in [11] it was 80.3%; in experiment [12] it was 32.1%. The growth in experiment [13] is 82.9%; in experiment [14] it was 89%; in experiment [15] it was 67.1%; in experiment [16], 87.8%; in [17], 75.6%; in experiment [18], 81%. Besides, the growth in [19] is 98.8%.

In the case of `COc1ccc(C(=O)c2sc3nc(-c4cccs4)ccc3c2N)cc1OC`, the growth is 74.3% in experiment [1]; 73% in experiment [2]; 85% in [3]; 70.6% in experiment [4]; 36.1% in experiment [5]; -0.708% (active) in experiment [6]. The growth in [7] was 24%; in [8], 35.8%; in experiment [9], 70.7%; in [10], 40.9%; in [11] it was 81%; in experiment [12], 13%. The growth in experiment [13] is 58.9%; in experiment [14], 43.8%; in [15], 66.9%; in experiment [16] it was 62.8%; in [17] it was 51.3%; in [18], 54.6%. Besides, in experiment [19], the growth is 76.3%.
